Experimental data from the supplement of paper PMC10849652.
Targets with a hit are over-represented here; the source holds about 7,900 in all. About 0.6% of all pairs of compound and target were hits.

Compound: c1cn2cc(-c3ccc4cn[nH]c4c3)nc(Nc3ccc(N4CCOCC4)cc3)c2n1 [entospletinib]
Assay: log2 fold change, soluble protein after heating vs DMSO (PISA); higher = thermal stabilisation; K562 cells, 10 uM, 30 min; active = over 0.2 and 3.5 SD of the protein, either way, in both replicates (recomputed)
Method in brief: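 Soluble protein was defined as the supernatant after 21,000xg for 90 min. It came from K562 cells at 2×10^6 cells/mL given 10 μM compound for 30 min, heated in aliquots for 3 min across 48°C-58°C, pooled, and extracted in PBS with 0.5% NP-40 at 4°C, and was quantified by TMTpro 16plex LC-MS/MS with equalised channel sums. Thermal stability against control samples, from duplicates, is reported as log2 fold change.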

Sequence of UniProt Q86WA6 (Q86WA6 whole entry, looked up): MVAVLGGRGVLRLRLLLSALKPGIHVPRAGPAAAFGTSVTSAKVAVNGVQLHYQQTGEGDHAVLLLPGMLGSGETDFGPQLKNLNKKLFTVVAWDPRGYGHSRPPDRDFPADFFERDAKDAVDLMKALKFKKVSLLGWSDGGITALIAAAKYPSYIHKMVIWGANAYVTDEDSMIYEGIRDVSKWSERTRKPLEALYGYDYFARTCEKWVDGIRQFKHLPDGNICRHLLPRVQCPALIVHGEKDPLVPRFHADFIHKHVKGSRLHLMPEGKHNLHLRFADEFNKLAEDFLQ
Sequence of UniProt Q96CW1 (Q96CW1 whole entry, looked up): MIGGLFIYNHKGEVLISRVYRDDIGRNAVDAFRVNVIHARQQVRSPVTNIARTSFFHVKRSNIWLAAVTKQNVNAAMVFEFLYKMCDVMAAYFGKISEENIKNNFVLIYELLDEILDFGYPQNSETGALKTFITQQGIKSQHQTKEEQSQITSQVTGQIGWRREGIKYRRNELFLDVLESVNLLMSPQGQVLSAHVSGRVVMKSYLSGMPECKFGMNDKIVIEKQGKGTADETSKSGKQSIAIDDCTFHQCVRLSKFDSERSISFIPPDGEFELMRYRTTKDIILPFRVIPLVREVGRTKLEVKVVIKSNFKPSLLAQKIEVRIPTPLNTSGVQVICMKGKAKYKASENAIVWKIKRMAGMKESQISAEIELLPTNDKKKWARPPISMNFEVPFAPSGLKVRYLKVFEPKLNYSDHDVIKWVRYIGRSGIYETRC
Sequence of UniProt Q00973 (Q00973 whole entry, looked up): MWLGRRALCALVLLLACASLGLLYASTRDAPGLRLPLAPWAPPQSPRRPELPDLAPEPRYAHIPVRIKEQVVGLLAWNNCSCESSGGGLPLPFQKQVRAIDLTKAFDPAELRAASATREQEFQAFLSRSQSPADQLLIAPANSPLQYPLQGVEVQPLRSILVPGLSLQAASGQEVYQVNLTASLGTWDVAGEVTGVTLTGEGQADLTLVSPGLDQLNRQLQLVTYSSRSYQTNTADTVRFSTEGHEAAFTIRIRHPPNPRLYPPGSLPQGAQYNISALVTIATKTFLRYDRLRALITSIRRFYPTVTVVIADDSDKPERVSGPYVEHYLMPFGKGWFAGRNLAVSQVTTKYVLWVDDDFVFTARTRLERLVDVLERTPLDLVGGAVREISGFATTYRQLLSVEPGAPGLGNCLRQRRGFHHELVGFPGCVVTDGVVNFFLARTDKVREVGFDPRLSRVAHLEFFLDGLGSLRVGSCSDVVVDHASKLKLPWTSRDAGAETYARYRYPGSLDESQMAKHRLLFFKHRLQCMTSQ
Sequence of UniProt Q9NQ11 (Q9NQ11 whole entry, looked up): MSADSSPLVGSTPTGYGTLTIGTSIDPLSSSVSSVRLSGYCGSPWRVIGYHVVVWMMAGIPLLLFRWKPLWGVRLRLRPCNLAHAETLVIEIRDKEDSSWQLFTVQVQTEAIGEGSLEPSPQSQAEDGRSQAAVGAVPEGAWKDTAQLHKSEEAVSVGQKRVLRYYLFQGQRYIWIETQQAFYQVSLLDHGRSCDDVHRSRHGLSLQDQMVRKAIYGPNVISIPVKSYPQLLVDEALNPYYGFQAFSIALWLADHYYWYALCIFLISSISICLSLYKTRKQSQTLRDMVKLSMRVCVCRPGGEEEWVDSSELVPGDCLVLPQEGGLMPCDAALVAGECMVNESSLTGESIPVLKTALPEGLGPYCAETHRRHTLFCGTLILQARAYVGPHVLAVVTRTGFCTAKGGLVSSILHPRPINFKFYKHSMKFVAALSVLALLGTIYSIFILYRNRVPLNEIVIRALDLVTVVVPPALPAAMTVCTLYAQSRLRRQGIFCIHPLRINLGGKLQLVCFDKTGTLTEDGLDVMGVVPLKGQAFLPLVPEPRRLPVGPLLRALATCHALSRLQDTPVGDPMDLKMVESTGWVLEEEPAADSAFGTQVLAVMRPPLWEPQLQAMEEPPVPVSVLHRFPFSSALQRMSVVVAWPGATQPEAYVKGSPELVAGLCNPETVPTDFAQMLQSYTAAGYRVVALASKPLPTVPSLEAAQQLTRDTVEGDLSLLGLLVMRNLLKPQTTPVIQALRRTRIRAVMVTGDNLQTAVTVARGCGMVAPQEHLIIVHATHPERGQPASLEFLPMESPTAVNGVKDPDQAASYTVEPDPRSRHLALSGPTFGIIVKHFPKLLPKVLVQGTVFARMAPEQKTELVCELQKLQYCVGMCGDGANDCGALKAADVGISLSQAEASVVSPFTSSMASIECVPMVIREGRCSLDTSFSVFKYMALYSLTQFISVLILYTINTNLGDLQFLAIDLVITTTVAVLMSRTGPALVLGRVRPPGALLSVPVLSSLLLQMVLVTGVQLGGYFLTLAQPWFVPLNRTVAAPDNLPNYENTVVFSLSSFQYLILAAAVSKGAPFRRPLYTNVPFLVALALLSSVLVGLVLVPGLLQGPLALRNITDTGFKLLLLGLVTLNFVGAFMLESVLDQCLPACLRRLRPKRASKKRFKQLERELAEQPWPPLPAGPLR
Sequence of UniProt P18846 (P18846 whole entry, looked up): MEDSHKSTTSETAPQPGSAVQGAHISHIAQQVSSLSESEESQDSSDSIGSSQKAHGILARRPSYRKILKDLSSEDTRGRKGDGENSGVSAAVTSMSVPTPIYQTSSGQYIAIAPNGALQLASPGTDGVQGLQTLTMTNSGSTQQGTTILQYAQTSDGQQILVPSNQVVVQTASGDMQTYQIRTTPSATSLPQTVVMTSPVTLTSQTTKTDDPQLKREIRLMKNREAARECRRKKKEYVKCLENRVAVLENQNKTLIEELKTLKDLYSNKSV
Sequence of UniProt P56211 (P56211 whole entry, looked up): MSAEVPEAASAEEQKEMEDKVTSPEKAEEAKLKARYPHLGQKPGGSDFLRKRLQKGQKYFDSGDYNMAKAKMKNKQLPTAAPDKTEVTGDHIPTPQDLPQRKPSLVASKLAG
Sequence of UniProt Q9Y6E2 (Q9Y6E2 whole entry, looked up): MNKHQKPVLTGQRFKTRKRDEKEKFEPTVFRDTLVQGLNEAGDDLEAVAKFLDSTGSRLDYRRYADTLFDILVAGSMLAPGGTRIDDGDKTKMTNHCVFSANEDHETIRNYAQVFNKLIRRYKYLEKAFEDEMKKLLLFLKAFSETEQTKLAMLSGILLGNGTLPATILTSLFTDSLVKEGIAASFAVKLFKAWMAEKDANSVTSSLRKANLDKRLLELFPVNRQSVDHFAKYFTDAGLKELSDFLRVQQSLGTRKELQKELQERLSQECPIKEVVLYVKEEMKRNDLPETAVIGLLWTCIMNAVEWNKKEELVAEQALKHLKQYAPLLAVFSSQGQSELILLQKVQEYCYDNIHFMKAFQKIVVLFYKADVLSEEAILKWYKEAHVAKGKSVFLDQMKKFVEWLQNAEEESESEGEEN
Sequence of UniProt Q9HC16 (Q9HC16 whole entry, looked up): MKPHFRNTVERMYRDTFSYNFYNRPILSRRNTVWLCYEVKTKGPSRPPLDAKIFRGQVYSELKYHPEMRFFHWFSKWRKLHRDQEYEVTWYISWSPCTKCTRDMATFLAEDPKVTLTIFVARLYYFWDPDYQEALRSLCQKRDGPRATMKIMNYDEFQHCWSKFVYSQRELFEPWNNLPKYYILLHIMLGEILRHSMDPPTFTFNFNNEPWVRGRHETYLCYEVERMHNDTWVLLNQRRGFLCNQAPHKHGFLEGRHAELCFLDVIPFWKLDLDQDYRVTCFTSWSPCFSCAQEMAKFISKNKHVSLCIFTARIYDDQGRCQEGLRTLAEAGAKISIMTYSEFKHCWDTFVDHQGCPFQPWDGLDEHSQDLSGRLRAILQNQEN
Sequence of UniProt O43861 (O43861 whole entry, looked up): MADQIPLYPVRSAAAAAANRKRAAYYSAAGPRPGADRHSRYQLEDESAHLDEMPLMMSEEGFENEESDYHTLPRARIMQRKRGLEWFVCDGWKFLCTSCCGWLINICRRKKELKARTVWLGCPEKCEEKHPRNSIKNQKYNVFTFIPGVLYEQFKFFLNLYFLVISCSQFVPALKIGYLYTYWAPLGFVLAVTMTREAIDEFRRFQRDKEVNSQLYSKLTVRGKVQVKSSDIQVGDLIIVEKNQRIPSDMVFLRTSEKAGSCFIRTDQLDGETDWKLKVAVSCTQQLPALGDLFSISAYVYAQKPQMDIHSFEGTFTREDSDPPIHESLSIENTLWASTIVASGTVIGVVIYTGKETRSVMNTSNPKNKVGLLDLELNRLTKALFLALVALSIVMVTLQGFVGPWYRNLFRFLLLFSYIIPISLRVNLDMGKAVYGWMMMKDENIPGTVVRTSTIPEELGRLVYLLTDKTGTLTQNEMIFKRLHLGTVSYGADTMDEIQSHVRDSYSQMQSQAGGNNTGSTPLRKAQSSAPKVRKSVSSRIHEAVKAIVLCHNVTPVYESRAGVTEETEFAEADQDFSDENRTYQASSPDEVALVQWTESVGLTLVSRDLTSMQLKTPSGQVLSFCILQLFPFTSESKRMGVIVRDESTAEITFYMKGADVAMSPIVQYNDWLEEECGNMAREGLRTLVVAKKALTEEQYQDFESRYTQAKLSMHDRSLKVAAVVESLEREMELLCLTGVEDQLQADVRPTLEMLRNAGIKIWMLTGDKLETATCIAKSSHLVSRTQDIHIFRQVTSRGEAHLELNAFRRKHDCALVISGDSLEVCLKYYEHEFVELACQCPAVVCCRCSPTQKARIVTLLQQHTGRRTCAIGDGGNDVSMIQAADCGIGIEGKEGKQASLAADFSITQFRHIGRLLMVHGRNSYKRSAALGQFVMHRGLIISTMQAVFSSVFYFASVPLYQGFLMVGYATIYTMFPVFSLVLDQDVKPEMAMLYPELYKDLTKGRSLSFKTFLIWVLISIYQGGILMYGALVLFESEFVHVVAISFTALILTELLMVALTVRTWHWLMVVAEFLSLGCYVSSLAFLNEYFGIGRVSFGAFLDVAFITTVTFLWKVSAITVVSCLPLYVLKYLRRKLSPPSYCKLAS
Sequence of UniProt Q8WUW1 (Q8WUW1 whole entry, looked up): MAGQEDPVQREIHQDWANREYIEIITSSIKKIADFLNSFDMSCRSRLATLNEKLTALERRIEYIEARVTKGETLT
Sequence of UniProt P56385 (P56385 whole entry, looked up): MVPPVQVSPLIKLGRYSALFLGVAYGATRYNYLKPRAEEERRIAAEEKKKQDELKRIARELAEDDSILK

log2 fold change, inactive:
ATP5ME (UniProt P56385) 0.027, ARFGEF1 (UniProt Q9Y6D6) -0.009, BCCIP isoform 2 (UniProt Q9P287) 0.008, ACSL3 (UniProt O95573) -0.06, BPHL (UniProt Q86WA6) -0.01, ATF1 (UniProt P18846) -0.006, ASNS (UniProt P08243) 0.004, BZW2 (UniProt Q9Y6E2) 0.002, ANKRD29 (UniProt Q8N6D5) -0.152, ANKZF1 (UniProt Q9H8Y5) 0.006, AMFR (UniProt Q9UKV5) -0.059, ASS1 (UniProt P00966) 0.096, ATP6AP1 (UniProt Q15904) -0.012, ATP13A2 (UniProt Q9NQ11) -0.115, ATXN7L3 isoform 2 (UniProt Q14CW9) 0.494, ATP6V0A2 (UniProt Q9Y487) 0.009, BRD4 (UniProt O60885) 0.065, ALG11 (UniProt Q2TAA5) -0.005, ATP2A3 isoform 2 (UniProt Q93084) -0.036, BRAP (UniProt Q7Z569) 0.002, AURKA (UniProt O14965) 0.282, AAR2 (UniProt Q9Y312) -0.017, BRK1 isoform 2 (UniProt Q8WUW1) 0.047, ATP9B (UniProt O43861) -0.134, ARHGAP1 (UniProt Q07960) 0.011, ARPP19 (UniProt P56211) -0.06, ACADVL isoform 3 (UniProt P49748) 0.002, BCL9L (UniProt Q86UU0) -0.027, ATP1A1 (UniProt P05023) 0.002, BID isoform 2 (UniProt P55957) 0.025, B4GALNT1 (UniProt Q00973) 0.074, APOBEC3G (UniProt Q9HC16) 0.126, AARS2 (UniProt Q5JTZ9) -0.082, ANAPC2 (UniProt Q9UJX6) -0.001, ACVR1 (UniProt Q04771) -0.053, ATP23 (UniProt Q9Y6H3) 0.077, AMD1 (UniProt P17707) 0.045, ATAD3A isoform 2 (UniProt Q9NVI7) 0.024, AP2M1 (UniProt Q96CW1) 0.025
